# Compound activity from PubChem.
# VACV mCherry inh: vaccinia inhibition (mCherry reporter). Vaccinia virus mCherry reporter infection, fluorescence. Potency, µM (top dose mostly 36.5 µM), usual class: inhibitors. 310,000 tested, 0.63% active. AID 720579; calls by dose curve; tested in A549 cells; further: nearly all actives have a fitted effect of over 35% in size
# Marburg entry inh: Marburg virus entry inhibition. Marburg virus pseudotyped entry inhibition, cell reporter. Potency, µM (series often up to 37.8 µM), actives largely listed as inhibitors. 300,000 tested, 1.8% active; calls by dose curve; tested in HEK293 cells
# LASV entry inh: inhibitors of Lassa virus binding or cell entry. Lassa virus pseudotype entry inhibition, cell reporter. Potency, µM (series often up to 37.9 µM), most hits filed as inhibitors. 300,000 tested, 1.2% active; calls by dose curve; tested in HEK293 cells; further: nearly all actives have a fitted effect of over 50% in size
# HCV inhibitor: blocks hepatitis C virus | Huh7.5.1 HCVcc-Cre infection, luciferase reporter, 44 h | Potency, µM (top dose mostly 41.8 µM), actives largely listed as inhibitors | 340,000 tested, 3.4% active; active means well fitted inhibition curve with a large enough effect; inconclusive means small, poorly fitted or top-dose-only effect, or another doubt; inactive means no such curve, though single readings can be large or run the other way
#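 A cell-based infection assay in which seeded cells (1,000 per well) receive test compound after 4 h, are inoculated with HCVcc-Cre at approximately 0.5 moi, and are incubated 44 h before luminescence detection.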
# VACV Venus inh: vaccinia inhibition (Venus reporter); 330,000 tested, 0.46% active; Vaccinia virus Venus reporter expression, fluorescence; AID 720580; Potency, µM (highest dose often 36.5 µM), most hits filed as inhibitors; calls by dose curve; tested in A549 cells; further: nearly all actives have a fitted effect of over 30% in size
# HCMV antiviral: human cytomegalovirus inhibition; HFF cells, HCMV-luciferase reporter, 72 h; active compounds read low; activity change, negative = inhibition, % at 57.5 µM; 410,000 tested, 4.5% active; AID 1259415; in the data active means activity change below about -60%; inconclusive means no clear call, values can overlap the other calls; inactive means above about -39%
#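 Screen run at 2 compound doses on HFFs infected with reporter HCMV, MOI 1 PFU/cell. Luciferase activity from cell lysates at 72 h post infection gave inhibition relative to buffer-only and Salinomycin wells.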
# Numbers stand for hits; - = inactive; ? = inconclusive; . = no result shown; ! = not active in a repeat. Compounds with a hit are over-represented: about 7.8% of the library has one in this group of screens.
SMILES,VACV mCherry inh,Marburg entry inh,LASV entry inh,HCV inhibitor,VACV Venus inh,HCMV antiviral
NC(Cc1ccc(C(F)(F)F)cc1)c1csc(Nc2ccccn2)n1 (centres undefined),11µM,.,.,.,?,-
Oc1[nH]c2ccccc2c1N=Nc1ccccc1Cl,-,-,-,-,-,-
O=C(CCN1C(=O)c2ccccc2S1(=O)=O)Nc1ccc(Cl)cc1,-,-,-,-,-,-78
COc1ccc(C)cc1NC(=O)NC(C)c1ccncc1 (centres undefined),.,.,.,-,.,-
COC(=O)c1ccc2c(c1)C(C)(C)C(/C=C/c1ccccc1O)=[N+]2C,.,?,?,7.9µM,.,-104
S=C(NCc1ccco1)Nc1cc(Cl)c(Cl)cc1Cl,-,-,-,25.1µM,-,?
CC1Cc2ccccc2N1S(=O)(=O)c1cccc(C(=O)NCc2ccncc2)c1 (centres undefined),-,7.9µM,-,?,?,-89
C=CCOC(=O)C1=C(C)NC(SCC(=O)Nc2ccc(C)c(Cl)c2)=C(C#N)C1c1ccco1 (centres undefined),?,10µM,-,6.3µM,?,?
Cc1cc(C)cc(NC(=O)CCN2C(=O)c3ccccc3S2(=O)=O)c1,-,.,.,-,-,-
CCn1c(Oc2ccccc2)nc2c1c(=O)n(C)c(=O)n2C,-,-,-,-,-,-60
COc1ccc(N2CCN(C(=O)c3cnc(N4CCCC4)nc3C)CC2)cc1,-,.,?,.,-,-
Cc1cc2c(NCCc3ccccc3)ncnc2s1,-,7.08µM,?,5.62µM,-,-88.3
O=S(=O)(NCCc1csc2nc(-c3ccc(F)cc3)nn12)c1ccc(Br)cc1,-,.,-,.,-,-
COc1cc(OC)cc(C(=O)Nc2cc3c(cc2N2CCOCC2)n(C)c(=O)n3C)c1,-,-,-,.,-,-
O=S(=O)(c1ccc(-c2csc(-c3cccnc3)n2)cc1)N1CCOCC1,-,?,-,-,-,-63.9
COc1cccc(C(=O)Nc2nc(-c3ccc(S(=O)(=O)N4CCOCC4)cc3)cs2)c1,-,?,11.2µM,10µM!,-,-87.5
CCCCOc1ccccc1C1CC(=O)Nc2cc(C)c(C)cc21 (centres undefined),?,.,-,.,?,-
O[C@H](c1ccc(F)cc1)[C@H](c1ccccc1)N1CCOCC1,.,-,.,.,.,.
COc1ccc(C(=O)OCc2ccccc2F)cc1S(=O)(=O)N1CCCC1,-,?,-,?,-,-97
COc1cc(C(=O)Nc2nc(-c3cccs3)cs2)cc(OC)c1OC,?,18.3µM,10.3µM,1.78µM,-,-
COc1ccccc1CNC(=O)COC(=O)c1c(C)nn(-c2ccccc2)c1Cl,.,.,.,11.2µM,.,-
NC(=S)N/N=C\c1c(OCc2ccccc2Cl)ccc2ccccc12,?,?,?,7.9µM,?,-97
COc1ccc(C)cc1NC(=O)c1ccc(CN2CCN(c3ccccc3)CC2)cc1,-,?,?,?,-,?
Cc1nc2ccc(NC(=O)N(C)c3ccccc3)cc2s1,-,-,?,-,-,-
Cc1cnc(C(=O)OCc2ccc(C#N)cc2)cn1,-,-,-,-,-,-
SMILES,VACV mCherry inh,Marburg entry inh,LASV entry inh,HCV inhibitor,VACV Venus inh,HCMV antiviral
COC(=O)C1=C(C)N(CC2CC2)C(N(C)Cc2ccc(OC)cc2)=NC1c1ccccc1 (centres undefined),.,-,.,.,.,.
CCC(C)CCN1C(Nc2ccccc2)=NC[C@@H]1Cc1ccccc1 (some centres undefined),-,.,.,-,-,-100
O=C(c1cc2nc(-c3ccc(F)cc3)cc(C(F)(F)F)n2n1)N1CCCCC1c1cccnc1 (centres undefined),?,?,?,7.94µM,?,-89.9
Cc1c(/C(O)=C2/C(=O)C(=O)N(Cc3cccnc3)C2c2ccccn2)cnn1-c1ccccc1 (centres undefined),-,?,-,-,-,-76.4
C=CCNC(=O)c1ccc2c(c1)S(=O)(=O)c1ccccc1C2=O,?,.,.,25µM,-,-
COC(=O)[C@@H]1CCCN1Cc1ccc2c(c1)CN(Cc1cccn1-c1ccccn1)CCO2,-,.,.,.,-,.
Cc1ccc(Nc2nc(N)c([N+](=O)[O-])c(N3CCCC(C)C3)n2)cc1C (centres undefined),-,2.24µM,-,-,-,-61.9
COc1cc2cnc(-c3ccccc3)cc2cc1OC,-,.,.,22µM,-,-
COCC1=C(C(=O)OC)C(c2ccccc2)N(C(C)=O)C(=O)N1 (centres undefined),.,-,.,.,.,.
CN(C)CCCN(C(=O)c1cc2cc([N+](=O)[O-])ccc2s1)c1nc2cc3c(cc2s1)OCCO3,14µM,?,?,?,13µM,-98
CC(C)(C)C(=O)Cn1c(=N)n(Cc2ccccc2)c2ccccc21,8.91µM,?,-,?,?,-
Cc1ccc(Nc2nc(N)nc(CN3CCc4ccccc4C3)n2)cc1,.,?,23µM,?,.,-
CSc1ncc(C(=O)NCc2cccc(C)c2)c(-c2ccccc2)n1,-,.,-,.,-,-
NC(CSC1(c2ccc(Cl)cc2)c2ccccc2-c2ccccc21)C(=O)O (centres undefined),-,-,-,-,-,-
Cc1ccc(S(=O)(=O)N2CCN(c3nc(-c4ccnnc4)nc4ccccc34)CC2)cc1,-,.,.,.,-,.
